Results published in PubChem BioAssay (NCI).
The panel holds about 79,000 compounds, 15% with a hit somewhere; the sample as a whole holds those more often. Cut-off read from the data, not from the text of the source: active = growth inhibition above about 70%; inactive = the rest.

Experiments:
[1] = NCI Yeast Anticancer Drug Screen. Data for the rad50 strain (AID 155);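 note: 0% = growth of vehicle-only cultures of the same strain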; details: S. cerevisiae rad50 strain growth inhibition; at 50.0 µM; hits give high values
Summary of the method: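 A DNA repair-deficient yeast mutant serves as the test organism; compound-induced growth inhibition is calculated against vehicle-treated cells.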

[2] = NCI Yeast Anticancer Drug Screen. Data for the mec2-1 strain (AID 157); details: S. cerevisiae mec2-1 strain, at 50.0 µM, hits give high values
Summary of the method: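 Test agents were screened against the mec2-1 yeast strain, with defined DNA repair or cell cycle alteration. Growth was scored as inhibition against vehicle-only controls.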

[3] = NCI Yeast Anticancer Drug Screen. Data for the sgs1 mgt1 strain (AID 161);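 note: 0% = growth of cultures given vehicle only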; details: S. cerevisiae sgs1 mgt1 strain, at 50.0 µM, hits give high values
Summary of the method: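 Read-out: growth inhibition vs vehicle controls. Cells: mutant yeast strain deficient in DNA damage repair.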

[4] = NCI Yeast Anticancer Drug Screen. Data for the cln2 rad14 strain (AID 165);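 note: 0% = growth equal to vehicle treated cultures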; details: S. cerevisiae cln2 rad14 strain, at 50.0 µM, hits give high values
Summary of the method: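 Growth of compound-exposed yeast (cln2 rad14 genotype) measured and expressed as inhibition relative to vehicle.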

[5] = NCI Yeast Anticancer Drug Screen. Data for the bub3 strain (AID 167); details: S. cerevisiae bub3 mutant strain, at 50.0 µM, hits give high values
Summary of the method: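 Inhibition values come from growth of compound-treated mutant yeast normalised to vehicle-treated controls.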

[6] = NCI Yeast Anticancer Drug Screen. Data for the mlh1 rad18 strain (AID 175); details: S. cerevisiae mlh1 rad18 strain growth inhibition; at 50.0 µM; hits give high values
Summary of the method: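 In this whole-cell yeast screen, a strain with altered DNA damage repair is challenged with compound, and its growth is measured against matched vehicle-treated controls.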

Measured: growth inhibition

COc1cc(C(C)C)c(Oc2c(C)c(OC)cc(C(C)C)c2O)cc1C (tested in a mixture with another compound)
inactive: [1] -7.5% | [2] -21.4% | [3] -9.6% | [4] -11.1% | [5] 7.9% | [6] 7.4%

N#C/C(=C\NC(N)=S)C(=O)c1ccc2ccccc2c1
inactive: [1] -14.3% | [2] -20.9% | [3] -25.9% | [4] 27.5% | [5] 0.8% | [6] -11.1%

Cn1nnc2c(C(N)=S)ncn2c1=O
inactive: [1] 30.1% | [2] 11% | [3] 10.7% | [4] 19.6% | [5] 17.9% | [6] 22%

S=c1cc(S)sc2c1c(=S)sc1nc3ccccn3c(=S)c12
inactive: [1] -2.35% | [2] 28.6% | [3] 35.3% | [4] 18% | [5] 24.6% | [6] 45%

Nc1cccc(OCCOc2ccccc2[N+](=O)[O-])c1
inactive: [1] 5% | [2] 26.6% | [3] 28.1% | [4] -4.7% | [5] 29.5% | [6] 18.9%

COc1c(OCC(O)CN2CCCCC2)c2c(C)coc2c2ccoc12 (stereo not given)
inactive: [1] 34.5% | [2] 18.6% | [3] 16.1% | [4] 9.25% | [5] 4.15% | [6] 23.1%

N#Cc1nc(C(O)c2ccccc2)oc1N (stereo not given)
inactive: [1] -6.75% | [2] 16.4% | [3] -7.05% | [4] 11.8% | [5] -10.3% | [6] -71.1%

Oc1ccc(Cl)cc1/C=N\NC(=S)Nc1ccc2cn[nH]c2c1
inactive: [1] -2.7% | [2] 10.1% | [3] 13.9% | [4] -39.4% | [5] 20.8% | [6] 11.3%

CCC1CN2CCc3c([nH]c4ccccc34)[C@@](C(=O)OC)(c3cc4c(cc3OC)N(C)C3C(O)(C(=O)OC)C(C(=O)OC)C5(CC)C=CCN6CCC43C65)C[C@@H](C2)[C@@H]1C(C)(C)C (stereo not given in full)
inactive: [1] -6.3% | [2] -10% | [3] -9% | [4] -13.6% | [5] -36.3% | [6] -72.7%

CC1CC(=O)Oc2ccccc21 (stereo not given)
inactive: [1] 35.5% | [2] 5.7% | [3] 3.8% | [4] -3.35% | [5] 5.95% | [6] 1.5%

COC(=O)C1CCCN1C(c1ccccc1)(c1ccccc1)c1ccccc1 (stereo not given)
inactive: [1] -9.45% | [2] -2.2% | [3] -11.5% | [4] -2.15% | [5] 2.45% | [6] -23.5%

O=c1[nH]c2cc(Cl)c([N+](=O)[O-])cc2c2ccccc12
inactive: [1] 15.1% | [2] -7.35% | [3] 4.35% | [4] -42% | [5] -11.2% | [6] -0.25%

O=S=NCCCl
inactive: [1] -14.3% | [2] -14.6% | [3] -13.2% | [4] 1.5% | [5] -10.8% | [6] 0.35%

N#Cc1c2c(c(N=P(c3ccccc3)(c3ccccc3)c3ccccc3)n3c1nc1ccccc13)CCCC2
inactive: [1] 44.6% | [2] 5.5% | [3] 14.9% | [4] 41.9% | [5] 30% | [6] 26.9%

CCCCCCCCc1cc(CN2CCOCC2)c(O)c(CN2CCOCC2)c1
inactive: [1] 25.1% | [2] 14.6% | [3] 22.2% | [4] 24.4% | [5] 12.8% | [6] 21.6%

CC(C)CCOc1ccc(CCO)cc1
inactive: [1] 0.45% | [2] -8.9% | [3] -4.5% | [4] -7.75% | [5] -36.4% | [6] -24.8%

O=C1c2ccccc2C(=O)N1CC1CO1 (stereo not given)
inactive: [1] 2.85% | [2] 10.3% | [3] 0.5% | [4] -7.7% | [5] 3.4% | [6] 27.3%

OC(C/C=N/N=C/CC(O)(C(F)(F)Cl)C(F)(F)Cl)(C(F)(F)Cl)C(F)(F)Cl
inactive: [1] 36% | [2] 28.3% | [3] 31.7% | [4] 35.2% | [5] 34.5% | [6] 34.1%

N#Cc1c(/C=C/c2ccccc2)c2c([nH]c1=S)CCCCC2
inactive: [1] 0.35% | [2] -17.5% | [3] 16.1% | [4] 26.8% | [5] 16.9% | [6] 19.1%

O=C1c2ccccc2-c2nc(-c3ccncc3)cc3c2c1nc1ccccc13
inactive: [1] 25.6% | [2] 18.4% | [3] 27.2% | [4] 11.1% | [5] 14.1% | [6] 34.4%
